Measured values published in PubChem BioAssay AID1542 (National Center for Advancing Translational Sciences (NCATS), 2009).
Results filed as inconclusive are left out. Calls come from the whole dose curve; as a rule, active = well fitted curve in the direction sought with a large enough effect; inconclusive = small, poorly fitted or top-dose-only effect, or effect the other way, or another doubt; inactive = no such curve, though single readings can be large or run the other way.

molecular target: Pyruvate kinase PKM (Homo sapiens) (UniProt P14618); assay: Secondary assay for Activators of Human Pyruvate Kinase M1 isoform; details: purified hPK-M1, LDH-coupled NADH fluorescence kinetic; series mostly up to 57.5 µM; activity change, positive = activation: at the top concentration
Text: Confirmatory assay NIH Chemical Genomics Center [NCGC] Matthew G. Vander Heiden, M.D., Ph.D. [Harvard Medical School, 77 Avenue Louis Pasteur, Boston, MA 02115] NCGC Assay Overview: Human pyruvate kinase […] (hPK-M1)enzyme was supplied as a highly purified (>95% pure) preparation from Harvard Medical School and a secondary assay was used to evaluate compounds. This assay couples the formation of pyruvate from hPK-R using lactate dehydrogenase (LDH) and NADH. The depletion of NADH is followed in a fluorescent-based kinetic assay that follows the formation of pyruvate to lactate, as catalyzed LDH. Pyruvate kinase substrates, PEP and ADP, were present in the assay at 0.1 mM and 4 mM respectively. In this kinetic assay initial rates were determined by following the fluorescence of NADH depletion.
NCGC Assay Protocol Summary: Three uL of substrate mix (final concentration, 50 mM Tris-Cl pH 8.0, 200 mM KCl, 15 mM MgCl2, 0.1 mM PEP, 4.0 mM ADP, and 0.2 mM NADH) was dispensed into black-solid 1536 well plates. 23 nL of compounds were delivered by a pin tool and 1 uL of enzyme mix (final concentrations, 10 nM hPK-M1 and 1 uM of LDH) was added. Plates were immediately placed in ViewLux (Perkin Elmer) and NADH fluorescence was determined at 30 second exposure intervals for between 3 and 6 minutes. Data were normalized to the uninhibited controls.

Pyruvate kinase PKM (Homo sapiens), sequence (P14618 whole entry, looked up, canonical isoform): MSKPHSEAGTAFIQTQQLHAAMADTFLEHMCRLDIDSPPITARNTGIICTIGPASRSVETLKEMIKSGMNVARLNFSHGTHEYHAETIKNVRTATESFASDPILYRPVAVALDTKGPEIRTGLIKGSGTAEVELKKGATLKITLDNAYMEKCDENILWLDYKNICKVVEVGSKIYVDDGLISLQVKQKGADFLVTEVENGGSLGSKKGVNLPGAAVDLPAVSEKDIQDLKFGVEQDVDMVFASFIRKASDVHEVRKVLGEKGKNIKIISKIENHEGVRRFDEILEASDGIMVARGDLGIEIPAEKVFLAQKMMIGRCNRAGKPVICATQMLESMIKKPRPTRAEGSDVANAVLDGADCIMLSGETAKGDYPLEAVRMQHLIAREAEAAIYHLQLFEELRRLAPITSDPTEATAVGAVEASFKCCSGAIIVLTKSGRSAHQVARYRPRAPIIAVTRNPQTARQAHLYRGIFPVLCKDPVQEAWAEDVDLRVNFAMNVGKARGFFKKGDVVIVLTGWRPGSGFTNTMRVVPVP

Activity change, positive = activation, inactive:
O=S(=O)(c1ccc2c(c1)OCCO2)N1CCN(S(=O)(=O)c2c(F)cccc2F)CC1 8.24%
O=S(=O)(c1ccc2c(c1)OCCCO2)N1CCN(S(=O)(=O)c2c(F)cccc2F)CC1 4.66%
O=S(=O)(NC1CCC(NS(=O)(=O)c2c(F)cccc2F)CC1)c1ccc2c(c1)OCCO2 (stereo not given) 3.43%
O=S(=O)(NCC1CN(S(=O)(=O)c2c(F)cccc2F)C1)c1ccc2c(c1)OCCO2 -5.12%
Cc1nc2ccc(S(=O)(=O)N3CCN(S(=O)(=O)c4c(F)cccc4F)CC3)cc2s1 11.1%
O=S(=O)(c1ccc2c(c1)OCCO2)N1CCN(S(=O)(=O)c2ccc3c(c2)OCCO3)CC1 4.7%
O=C(O)/C=C/c1cc(F)c(S(=O)(=O)N2CCN(S(=O)(=O)c3ccc4c(c3)OCCO4)CC2)cc1F -16.2%
C[C@H]1CN(S(=O)(=O)c2ccc3c(c2)OCCO3)CCN1S(=O)(=O)c1c(F)cccc1F 14.6%
Cc1cc2c(s1)c1cnn(Cc3ccccc3F)c(=O)c1n2Cc1ccccc1F 21.1%
CCOC(=O)CCc1cc(F)c(S(=O)(=O)N2CCN(S(=O)(=O)c3ccc4c(c3)OCCO4)CC2)cc1F -4.06%
COc1ccc(S(=O)(=O)N2CCN(S(=O)(=O)c3c(F)cccc3F)CC2)cc1 5.64%
O=S(=O)(NC1CCN(S(=O)(=O)c2ccc3c(c2)OCCO3)CC1)c1c(F)cccc1F -0.701%
O=C1CN(S(=O)(=O)c2c(F)cccc2F)CCN1S(=O)(=O)c1ccc2c(c1)OCCO2 -4.39%
COC/C=C/c1cc(F)c(S(=O)(=O)N2CCN(S(=O)(=O)c3ccc4c(c3)OCCO4)CC2)cc1F -14.8%
C=Cc1cc(F)c(S(=O)(=O)N2CCN(S(=O)(=O)c3ccc4c(c3)OCCO4)CC2)cc1F -7.75%
Cn1c2cc(C(=O)O)sc2c2cnn(Cc3ccccc3F)c(=O)c21 -11.8%
C=Cc1cc2c(s1)c1cnn(Cc3ccccc3F)c(=O)c1n2C -6.78%
Cc1cc2c(s1)c1cnn(Cc3ccc(Cl)cc3)c(=O)c1n2C -0.421%
CC(C)c1cc2c(s1)c1cnn(Cc3ccccc3F)c(=O)c1n2C 2.22%
Cc1cc2c(s1)c1cnn(Cc3ccc(F)cc3)c(=O)c1n2C 7.03%
Cc1cc2c(s1)c1cnn(Cc3ccccc3F)c(=O)c1n2C 1.47%
COC(=O)c1cc(F)c(S(=O)(=O)N2CCN(S(=O)(=O)c3ccc4c(c3)OCCO4)CC2)cc1F -0.231%
CS(=O)(=O)Nc1cccc(-c2cc(F)c(S(=O)(=O)N3CCN(S(=O)(=O)c4ccc5c(c4)OCCO5)CC3)cc2F)c1 -9.36%
Cc1cc2c(s1)c1cnn(Cc3cccc(Cn4ncc5c6sc(C)cc6n(C)c5c4=O)c3F)c(=O)c1n2C -9.29%
O=S(=O)(c1c(F)cccc1F)C1CCN(S(=O)(=O)c2ccc3c(c2)OCCO3)CC1 -23.9%
O=C(N1CCc2ccc(S(=O)(=O)N3CCN(S(=O)(=O)c4ccc5c(c4)OCCO5)CC3)cc2C1)C(F)(F)F -17.2%
O=C(O)c1cc(F)c(S(=O)(=O)N2CCN(S(=O)(=O)c3ccc4c(c3)OCCO4)CC2)cc1F 19.7%
O=C(c1c(F)cccc1F)N1CCN(S(=O)(=O)c2ccc3c(c2)OCCO3)CC1 9.03%
COc1ccc(S(=O)(=O)N2CCN(S(=O)(=O)c3ccc4c(c3)OCCO4)CC2)cc1 -6.87%
O=S(=O)(c1ccc2nc(Cl)c(Cl)nc2c1)N1CCN(S(=O)(=O)c2c(F)cccc2F)CC1 17.4%
O=c1[nH]c2ccc(S(=O)(=O)N3CCN(S(=O)(=O)c4c(F)cccc4F)CC3)cc2[nH]c1=O -22%
CCOC(=O)/C=C/c1cc(F)c(S(=O)(=O)N2CCN(S(=O)(=O)c3ccc4c(c3)OCCO4)CC2)cc1F -2.46%
COCCCc1cc(F)c(S(=O)(=O)N2CCN(S(=O)(=O)c3ccc4c(c3)OCCO4)CC2)cc1F -12%
O=C(O)CCc1cc(F)c(S(=O)(=O)N2CCN(S(=O)(=O)c3ccc4c(c3)OCCO4)CC2)cc1F 2.14%
Cc1cc2c(s1)c1cnn(Cc3c(F)cccc3Cl)c(=O)c1n2C 12.7%
Cc1cc2c(s1)c1cnn(Cc3ccc(C(F)(F)F)cc3F)c(=O)c1n2C 9.47%
O=C(O)Cc1cc(F)c(S(=O)(=O)N2CCN(S(=O)(=O)c3ccc4c(c3)OCCO4)CC2)cc1F 19%
Cn1c2cc(S(C)(=O)=O)sc2c2cnn(Cc3ccccc3F)c(=O)c21 23.4%
O=S(=O)(c1ccc2c(c1)OCCO2)N1CCN(S(=O)(=O)c2cc(F)c(Br)cc2F)CC1 -15.8%
C[C@@H]1CN(S(=O)(=O)c2c(F)cccc2F)CCN1S(=O)(=O)c1ccc2c(c1)OCCO2 12%
